Test results: PubChem BioAssay (NCI)
Compounds without any hit were thinned out: in the full panel of roughly 83,000, 20% have a hit.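 48-hour exposure, single concentration, 96-well plates; percent growth endpoint where 0 means no net growth. Active: below 10.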 Unmarked numbers belong to inactive results. Activity calls are given as the source filed them.

system: SW-620 colon; test: NCI-60 one-dose screen, 48 h (100 = growth as untreated, 0 = no growth, -100 = all killed); conditions: 10 µM unless noted

Row | SMILES | growth
1 | COc1ccc(OC)c(-c2ccc(-c3ccccc3N)c3[nH]c4ccccc4c23)c1 | 80.7%
2 | COc1ccc(S(=O)(=O)Nc2cc(/C=C\c3cc(OC)c(OC)c(OC)c3)cc(OC)c2OC)cc1OC | 25.5%
3 | Cc1cc(NC(=O)COC(=O)c2sc3cc(F)ccc3c2Cl)no1 | 108%
4 | Nc1c(C(=O)Nc2cccc(C(F)(F)F)c2)sc2nc3c(cc12)C(O)CCC3 (stereo not given) | 33.1%
5 | CC(=O)C1CCC(C)=CC1=O (stereo not given) | 103%
6 | COc1ccc(-c2nc3sccn3c2-c2ccnc(NCCCNS(=O)(=O)c3ccc(F)cc3)n2)cc1 | 23.2%
7 | COc1cc(-c2csc(NC(=O)Nc3ccc(Cl)cc3Cl)n2)cc(OC)c1OC | 28.8%
8 | CCSc1nnc(Nc2ccc(C(C)C)cc2)s1 | 84.1%
9 | CCOC(=O)CC/C(C)=N\Nc1ccc([N+](=O)[O-])cc1 | 57.2%
10 | Cc1ccc2c(c1)C(=O)C(c1c(-c3[nH]c(=O)c4ccc(C)cc4c3O)c(O)c3ccccc3c1O)=NC2=O | 7.11% (active)
11 | CN(C)CCCNC(=O)C(c1ccccc1)c1ccccc1 | 100%
12 | COc1ccc(-c2nnc(COc3ccc(NC(=O)Nc4ccc(Cl)c(C(F)(F)F)c4)cc3F)o2)cc1 | 9.95% (active)
13 | O=c1oc2cc(OS(=O)(=O)c3ccc(F)cc3)ccc2c2c1CCCCC2 | 46.3%
14 | Nc1nc(-c2ccccc2)cs1 | 108%
15 | COc1ccc(C(=O)/C=C/c2cccc([N+](=O)[O-])c2)c(OC)c1 | -67.4% (active)
16 | C=CCOc1cccc(/C=C/C(=O)c2sc(Nc3cccnc3)nc2C)c1 | 15.5%
17 | Cc1cc(Nc2nc(C(=O)Nc3ccccc3)nc3ccccc23)n[nH]1 | 77.5%
18 | CC1CCN(C(=O)CSc2nc3sc4c(c3c(=O)[nH]2)CCCC4)CC1 | 108%
19 | COc1ccc(-c2nc(-c3nc4ccc(F)cc4[nH]3)cc3c2[nH]c2ccccc23)cc1 | 48.3%
20 | CC/C=C\C[C@H](O)C/C=C1/C(=O)C(Cl)=C[C@@H]1C/C=C\CCCC(=O)O | 2.12% (active)
21 | O=c1[nH]c2ccccc2cc1-c1nnc(Cc2ccccc2)o1 | 45%
22 | COc1ccc(C2CC(c3cccs3)=NN2c2ccc(S(=O)(=O)NC(=O)Nc3ccc(C)cc3)cc2)cc1 (stereo not given) | 106%
23 | CCSc1nnc(NC(=O)COc2ccc(Cl)cc2C)s1 | 102%
24 | COc1ccc(Cn2c(SC)nc(=O)n(Cc3ccc(Cl)cc3)c2=O)cc1 | 103%
25 | O=C(Nc1ccc(Br)c(Cl)c1)c1cc(F)ccc1O | 7.76% (active)
26 | O=C(CCl)NCCNc1nccc(Nc2ccc(S(=O)(=O)Nc3ccccn3)cc2)n1 | 8.07% (active)

system: MCF7 breast; test: as above; conditions: 10 µM unless noted

Row | SMILES | growth
27 | O=S(=O)(NCCCNc1cc(-c2cn(-c3ccccc3)nc2-c2cccc(O)c2)ccn1)c1ccc(Cl)cc1 | 11%
28 | COc1ccc(-c2nc3sccn3c2-c2ccnc(NCCCNS(=O)(=O)c3ccc(C)cc3)n2)cc1 | 34.3%
29 | O=C1c2ccccc2C(=O)c2c1oc1oc3c(c(=O)c21)c(=O)n(-c1ccccc1)c1ccccc31 | 51.6%
30 | C#CCC1(c2ccc(F)c(F)c2)NS(=O)(=O)c2ccccc21 (stereo not given) | 94.1%
31 | Cc1nc(Nc2cccnc2)sc1C(=O)/C=C/c1ccc(F)cc1 | 14.2%
32 | CCC#CC[C@H]1C/C=C2/C(=O)C=C[C@@H]2C/C=C\CCCC(=O)O1 | 18.3%
33 | CNC(=O)Cc1nc(-c2cccc(NS(=O)(=O)c3c(F)cccc3F)c2F)c(-c2ccnc(Nc3ccccc3)n2)s1 | 86.2%
34 | CC(=O)Nc1ccc2c(c1)/C(=C\C=C/c1ccc([N+](C)(C)C)cc1)c1ccccc1-2 | 60.4%
35 | COc1cc(OC)cc(-c2n[nH]nc2-c2ccc3c(c2)OCO3)c1 | 24.3%
36 | O=C1CCC/C=C\C[C@H]2C=CC(=O)/C2=C/C[C@H](C/C=C\CC(F)(F)F)O1 | 6.19% (active)
37 | O=C(Nc1cccc(Cl)c1)c1cc([N+](=O)[O-])ccc1O | 42.9%
38 | O=C1N=C(c2c(-c3[nH]c(=O)c4ccc(Br)cc4c3O)c(O)c3ccccc3c2O)C(=O)c2cc(Br)ccc21 | -35.2% (active)
39 | COc1cc(-n2nc(C(=O)Nc3ccc(C(=O)O)cc3)nc2-c2ccccc2)cc(OC)c1OC | 93.5%
40 | COc1ccc(OC)c(-c2ccc(-c3ccccc3N)c3[nH]c4ccccc4c23)c1 | 69.8%
41 | COc1ccc(S(=O)(=O)Nc2cc(/C=C\c3cc(OC)c(OC)c(OC)c3)cc(OC)c2OC)cc1OC | 18.1%
42 | Cc1cc(NC(=O)COC(=O)c2sc3cc(F)ccc3c2Cl)no1 | 106%
43 | Nc1c(C(=O)Nc2cccc(C(F)(F)F)c2)sc2nc3c(cc12)C(O)CCC3 (stereo not given) | 10.2%
44 | CC(=O)C1CCC(C)=CC1=O (stereo not given) | 88.4%
45 | COc1ccc(-c2nc3sccn3c2-c2ccnc(NCCCNS(=O)(=O)c3ccc(F)cc3)n2)cc1 | 11.6%
46 | COc1cc(-c2csc(NC(=O)Nc3ccc(Cl)cc3Cl)n2)cc(OC)c1OC | 11.8%

Row | SMILES | growth
47 | CCSc1nnc(Nc2ccc(C(C)C)cc2)s1 | 95.2%
48 | CCOC(=O)CC/C(C)=N\Nc1ccc([N+](=O)[O-])cc1 | 79.9%
49 | Cc1ccc2c(c1)C(=O)C(c1c(-c3[nH]c(=O)c4ccc(C)cc4c3O)c(O)c3ccccc3c1O)=NC2=O | 12.3%
50 | CN(C)CCCNC(=O)C(c1ccccc1)c1ccccc1 | 96.3%
51 | COc1ccc(-c2nnc(COc3ccc(NC(=O)Nc4ccc(Cl)c(C(F)(F)F)c4)cc3F)o2)cc1 | 2.31% (active)
52 | O=c1oc2cc(OS(=O)(=O)c3ccc(F)cc3)ccc2c2c1CCCCC2 | 59.9%
53 | Nc1nc(-c2ccccc2)cs1 | 94.4%
54 | COc1ccc(C(=O)/C=C/c2cccc([N+](=O)[O-])c2)c(OC)c1 | 7.98% (active)
55 | C=CCOc1cccc(/C=C/C(=O)c2sc(Nc3cccnc3)nc2C)c1 | 19.1%
56 | Cc1cc(Nc2nc(C(=O)Nc3ccccc3)nc3ccccc23)n[nH]1 | 72.1%
57 | CC1CCN(C(=O)CSc2nc3sc4c(c3c(=O)[nH]2)CCCC4)CC1 | 109%
58 | COc1ccc(-c2nc(-c3nc4ccc(F)cc4[nH]3)cc3c2[nH]c2ccccc23)cc1 | 32.2%
59 | CC/C=C\C[C@H](O)C/C=C1/C(=O)C(Cl)=C[C@@H]1C/C=C\CCCC(=O)O | 26.3%
60 | O=c1[nH]c2ccccc2cc1-c1nnc(Cc2ccccc2)o1 | 20.5%
61 | COc1ccc(C2CC(c3cccs3)=NN2c2ccc(S(=O)(=O)NC(=O)Nc3ccc(C)cc3)cc2)cc1 (stereo not given) | 97.1%
62 | CCSc1nnc(NC(=O)COc2ccc(Cl)cc2C)s1 | 91%
63 | COc1ccc(Cn2c(SC)nc(=O)n(Cc3ccc(Cl)cc3)c2=O)cc1 | 92%
64 | O=C(Nc1ccc(Br)c(Cl)c1)c1cc(F)ccc1O | 2.5% (active)
65 | O=C(CCl)NCCNc1nccc(Nc2ccc(S(=O)(=O)Nc3ccccn3)cc2)n1 | 11%
